This note sets out measurements from PubChem BioAssay (EPA / NIEHS).

Records with an inconclusive call do not appear. Calls of active or inactive are those of the source. How the source made its calls: active means hit-call score of the fitted dose curve at least 0.9, where 1 is the maximum; inconclusive means response in the unintended direction; inactive means score below 0.9.

Experiment [1] concerns the target rat Neurokinin-1 Receptor (NK1), Tacr1 (gene 24807) (UniProt P14600). Nature of the experiment: NVS_GPCR_rNK1: NovaScreen (NVS) G Protein-Coupled Receptor Assay for rat Neurokinin-1 Receptor (NK1) (AID 2283309). The gist of the method: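 Competitive radioligand binding to NK1 in rat submaxillary membranes, 1 h incubation, filtration and scintillation read-out. Compounds first screened at 25 uM in duplicate, then concentration-response for actives; signal loss relative to DMSO.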

In experiment [2] the target is rat Neonicotinoid receptor (NNR), Chrna7 (gene 25302) (UniProt Q05941). Nature of the experiment: NVS_LGIC_rNNR_BungSens: NovaScreen (NVS) Ligand-Gated Ion Channel Assay for rat Neonicotinoid receptor (NNR) (AID 2283315). The method in brief: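 Rat cortical membrane preparation incubated 2.5 h with tritiated or iodinated radioligand and test chemical. Bound radioactivity was filtered and counted by scintillation, and displacement was analysed against DMSO.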

Experiment [3] deals with rat Neurokinin-3 Receptor (NK3), Tacr3 (gene 24808) (UniProt P16177). Nature of the experiment: NVS_GPCR_rNK3: NovaScreen (NVS) G Protein-Coupled Receptor Assay for rat Neurokinin-3 Receptor (NK3) (AID 2283310). The gist of the method:
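Filter-based radioligand displacement on rat cortex membrane preparations, read by scintillation 2 h post-dose. Chemicals first tested in duplicate at 25 uM; actives followed up in concentration series with a 50 uM maximum.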

The target of experiment [4] is rat Opioid Receptor, Non-selective Sodium (Na+) Binding, Oprm1 (gene 25601) (UniProt P33535). In words: NVS_GPCR_rOpiate_NonSelectiveNa: NovaScreen (NVS) G Protein-Coupled Receptor Assay for rat Opioid Receptor, Non-selective Sodium (Na+) Binding (AID 2283311). The method in brief: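 Filtration radioligand binding on rat forebrain membrane preparations, read 1.5 h after dosing. Single-concentration 25 µM primary screen in duplicate, followed by singleton concentration series to 50 µM max for actives; DMSO baseline.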

Experiment [5] deals with rat Opioid Receptor, Non-selective Binding, Oprm1 (gene 25601) (UniProt P33535). Nature of the experiment: NVS_GPCR_rOpiate_NonSelective: NovaScreen (NVS) G Protein-Coupled Receptor Assay for rat Opioid Receptor, Non-selective Binding (AID 2283318). The gist of the method:
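Filter-based radioligand displacement using rat forebrain membrane preparations, measured 1.5 h post-dosing. Single-concentration duplicate screen at 25 uM, follow-up in concentration series; activity taken as signal loss relative to DMSO.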

Experiment [6] concerns the target rat Glutamate, AMPA Site (AMPA), Gria1 (gene 50592) (UniProt P19490). Nature of the experiment: NVS_LGIC_rAMPA: NovaScreen (NVS) Ligand-Gated Ion Channel Assay for rat Glutamate, AMPA Site (AMPA) (AID 2283324). The method in brief: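 Screening at 25 uM in duplicate preceded concentration series reaching 50 uM for qualifying compounds. Radioligand displacement on rat forebrain membranes, 1 h, filter-based scintillation readout; reduced binding relative to DMSO.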

Experiment [7] addresses rat Glutamate, NMDA Agonist Site (GluNMDA), Grin1 (gene 24408) (UniProt P35439). In words: NVS_LGIC_rGluNMDA_Agonist: NovaScreen (NVS) Ligand-Gated Ion Channel Assay for rat Glutamate, NMDA Agonist Site (GluNMDA) (AID 2283327). The gist of the method: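 Radioligand displacement at the agonist site on rat forebrain membrane preparations, read by filter scintillation after 1 h. Chemicals were first run at 25 uM in duplicate; those passing threshold were titrated to a 50 uM maximum.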

A further experiment has as its target Adra2b (gene 24174) (UniProt P19328). In words: NVS_GPCR_rmAdra2B: NovaScreen (NVS) G Protein-Coupled Receptor Assay for hybird cells Adrenergic, Alpha 2B Receptor (Adra2B) (AID 2283306). The method in brief: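 Compounds screened first at 25 uM in duplicate, with actives followed up in concentration-response; specific radioligand displacement from hybrid neuroglioma/blastoma cell membrane preparations measured by filter scintillation counting after 1 h, normalized to DMSO.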

Experiment [8] concerns the target Sodium channel protein type 1 subunit alpha (Rattus norvegicus) (UniProt P04774). In words: NVS_IC_rNaCh_site2: NovaScreen (NVS) Ion Channel Assay for rat Sodium Channel, Site 2 (NaCh) (AID 2283322).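 Further: hit means loss of radioligand binding signal relative to DMSO so AC50 marks displacement.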 The gist of the method: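 Initial duplicate single-point testing at 25 uM, followed by concentration-response runs for actives. Binding of radioligand to rat forebrain membranes quantified after 1 h via filter-based radiodetection.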

Experiment [9] has as its target rat Somatostatin Receptor (SST), Sstr1 (gene 25033) (UniProt P28646). In words: NVS_GPCR_rSST: NovaScreen (NVS) G Protein-Coupled Receptor Assay for rat Somatostatin Receptor (SST) (AID 2283314). The gist of the method: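 Single-concentration duplicate screen (25 uM), then concentration-response up to 50 uM for chemicals passing a threshold such as 30% inhibition. Membranes came from rat forebrain. Binding was measured 1 h post-dose by filter radiodetection and scintillation, relative to DMSO.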

Experiment [10] addresses rat Vasopressin 1 Receptor (V1), Avpr1a (gene 25107) (UniProt P30560). Nature of the experiment: NVS_GPCR_rV1: NovaScreen (NVS) G Protein-Coupled Receptor Assay for rat Vasopressin 1 Receptor (V1) (AID 2283316). The method in brief: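 Concentration-response up to 50 uM for chemicals passing a threshold such as 30% inhibition in an initial duplicate 25 uM screen. Displacement of radioligand from rat liver membranes measured after 1.5 h by filtration and scintillation.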

Experiment [11] in a line: NVS_IC_rCaDHPRCh_L: NovaScreen (NVS) Ion Channel Assay for rat Calcium Channel, Type L, Dihydropyridine Site (CaDHPRCh_L) (AID 2283320). The gist of the method:
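Rat cortex membrane preparation; dihydropyridine-site radioligand displacement read 1 h post-dose by filtration and scintillation. Primary single-point screen 25 uM in duplicate, then concentration series to 50 uM maximum; DMSO as negative control.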

For experiment [12], the target named is rat Thyrotropin Releasing Hormone Receptor (TRH), Trhr (gene 25570) (UniProt Q01717). In words: NVS_GPCR_rTRH: NovaScreen (NVS) G Protein-Coupled Receptor Assay for rat Thyrotropin Releasing Hormone Receptor (TRH) (AID 2283329).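 Further: hit means lower bound tracer signal versus DMSO baseline.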 The gist of the method:
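Competitive radioligand binding on rat forebrain membrane preparations, with filtration and scintillation readout after 4 h. Primary testing in duplicate at 25 uM; actives confirmed in concentration-response. DMSO defined baseline.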

The target of experiment [13] is human Serotonin, 5-Hydroxytryptamine Receptor 3 (5HT3), HTR3A (gene 3359) (UniProt P46098). Nature of the experiment: NVS_LGIC_h5HT3: NovaScreen (NVS) Ligand-Gated Ion Channel Assay for human Serotonin, 5-Hydroxytryptamine Receptor 3 (5HT3) (AID 2283325). The method in brief:
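Initially tested at 25 uM in duplicate, then up to 50 uM in concentration-response for actives, compounds competed with a radioligand for HEK293-derived human 5-HT3 receptor. Bound counts were measured by filtration and scintillation at 1 h; loss of signal versus DMSO.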

Experiment [14] deals with Metabotropic glutamate receptor 1 (Rattus norvegicus) (UniProt P23385). In words: NVS_GPCR_rmMGluR1: NovaScreen (NVS) G Protein-Coupled Receptor Assay for rat Glutamate Metabotropic Receptor 1 (MGluR1) (AID 2283305). The method in brief:
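Binding to native receptor from rat cerebellum extract, measured as displacement of a radioligand (scintillation counting, filter separation) after 1 hour. Compounds tested at 25 uM in duplicate, then titrated to a 50 uM maximum.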

Experiment [15] deals with rat Glutamate Metabotropic Receptor 5 (MGluR5), Grm5 (gene 24418) (UniProt P31424). In words: NVS_GPCR_rmMGluR5: NovaScreen (NVS) G Protein-Coupled Receptor Assay for rat Glutamate Metabotropic Receptor 5 (MGluR5) (AID 2283307). The gist of the method:
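Compounds first screened in duplicate at 25 uM, then in concentration series up to 50 uM if over threshold. Radioligand displacement on rat whole-brain membranes, filtration and scintillation counting after 1.5 h; binding loss relative to DMSO.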

What is called AC50 is the concentration giving half of the maximal activity seen.

rat Neonicotinoid receptor (NNR), Chrna7 (gene 25302), sequence (Q05941 whole entry, looked up): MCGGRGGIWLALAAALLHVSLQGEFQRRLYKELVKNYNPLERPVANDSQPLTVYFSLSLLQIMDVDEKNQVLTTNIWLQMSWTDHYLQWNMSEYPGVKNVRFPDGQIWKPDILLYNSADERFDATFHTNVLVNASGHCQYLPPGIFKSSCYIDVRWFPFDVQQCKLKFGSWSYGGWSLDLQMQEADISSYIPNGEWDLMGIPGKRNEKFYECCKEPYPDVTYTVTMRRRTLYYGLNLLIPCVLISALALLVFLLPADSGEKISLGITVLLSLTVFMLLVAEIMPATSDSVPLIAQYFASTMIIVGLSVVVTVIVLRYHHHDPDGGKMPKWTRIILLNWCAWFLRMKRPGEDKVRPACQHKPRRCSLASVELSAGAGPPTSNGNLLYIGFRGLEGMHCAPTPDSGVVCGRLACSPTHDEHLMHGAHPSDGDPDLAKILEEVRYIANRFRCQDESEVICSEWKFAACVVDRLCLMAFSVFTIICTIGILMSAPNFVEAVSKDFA
rat Opioid Receptor, Non-selective Sodium (Na+) Binding, Oprm1 (gene 25601), sequence (P33535 whole entry, looked up): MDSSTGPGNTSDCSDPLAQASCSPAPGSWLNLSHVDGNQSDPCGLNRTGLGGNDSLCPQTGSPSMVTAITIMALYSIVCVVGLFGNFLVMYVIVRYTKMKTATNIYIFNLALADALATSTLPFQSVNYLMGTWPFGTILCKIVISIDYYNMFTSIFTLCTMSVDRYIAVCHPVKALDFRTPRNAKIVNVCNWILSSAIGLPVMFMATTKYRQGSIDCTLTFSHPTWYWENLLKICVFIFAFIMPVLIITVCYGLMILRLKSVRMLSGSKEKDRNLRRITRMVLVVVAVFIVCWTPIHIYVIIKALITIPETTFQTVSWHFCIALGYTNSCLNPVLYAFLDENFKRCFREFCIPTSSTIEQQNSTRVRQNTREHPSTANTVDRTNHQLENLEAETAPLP
rat Opioid Receptor, Non-selective Binding, Oprm1 (gene 25601), sequence (P33535 whole entry, looked up): as above
Adra2b (gene 24174), sequence (P19328 whole entry, looked up): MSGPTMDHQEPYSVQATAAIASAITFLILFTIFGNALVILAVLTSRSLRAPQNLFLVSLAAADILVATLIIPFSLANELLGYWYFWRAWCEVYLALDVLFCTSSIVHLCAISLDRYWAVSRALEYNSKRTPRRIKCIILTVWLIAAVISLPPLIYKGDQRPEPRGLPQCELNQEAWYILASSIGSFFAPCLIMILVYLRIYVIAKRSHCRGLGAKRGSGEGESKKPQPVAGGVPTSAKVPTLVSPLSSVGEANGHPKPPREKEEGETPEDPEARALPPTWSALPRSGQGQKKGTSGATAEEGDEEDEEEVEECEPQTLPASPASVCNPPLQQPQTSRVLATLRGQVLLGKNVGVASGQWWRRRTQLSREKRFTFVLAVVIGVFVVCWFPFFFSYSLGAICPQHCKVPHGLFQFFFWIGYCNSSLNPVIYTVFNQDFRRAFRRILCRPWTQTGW
rat Somatostatin Receptor (SST), Sstr1 (gene 25033), sequence (P28646 whole entry, looked up): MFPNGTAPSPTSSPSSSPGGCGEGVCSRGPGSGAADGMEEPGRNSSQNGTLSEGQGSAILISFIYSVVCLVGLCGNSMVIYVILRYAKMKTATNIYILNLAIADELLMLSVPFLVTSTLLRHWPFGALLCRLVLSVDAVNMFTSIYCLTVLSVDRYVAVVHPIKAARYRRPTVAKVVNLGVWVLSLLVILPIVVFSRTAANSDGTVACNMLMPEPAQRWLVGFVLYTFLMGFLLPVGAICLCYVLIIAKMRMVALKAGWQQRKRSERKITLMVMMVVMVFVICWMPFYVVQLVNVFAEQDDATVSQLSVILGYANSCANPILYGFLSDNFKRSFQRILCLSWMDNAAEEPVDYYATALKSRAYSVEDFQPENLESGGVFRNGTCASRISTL
rat Neurokinin-1 Receptor (NK1), Tacr1 (gene 24807), sequence (P14600 whole entry, looked up): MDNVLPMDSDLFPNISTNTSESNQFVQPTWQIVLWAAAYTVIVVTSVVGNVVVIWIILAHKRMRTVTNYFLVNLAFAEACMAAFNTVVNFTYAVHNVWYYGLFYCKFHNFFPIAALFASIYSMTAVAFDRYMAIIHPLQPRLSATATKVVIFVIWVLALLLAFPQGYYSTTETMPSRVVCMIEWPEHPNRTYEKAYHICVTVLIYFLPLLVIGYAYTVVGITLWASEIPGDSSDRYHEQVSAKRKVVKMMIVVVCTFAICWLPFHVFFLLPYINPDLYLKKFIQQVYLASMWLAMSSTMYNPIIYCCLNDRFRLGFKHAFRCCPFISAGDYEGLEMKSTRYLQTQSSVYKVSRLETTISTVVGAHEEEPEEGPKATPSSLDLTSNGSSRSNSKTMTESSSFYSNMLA
rat Thyrotropin Releasing Hormone Receptor (TRH), Trhr (gene 25570), sequence (Q01717 whole entry, looked up): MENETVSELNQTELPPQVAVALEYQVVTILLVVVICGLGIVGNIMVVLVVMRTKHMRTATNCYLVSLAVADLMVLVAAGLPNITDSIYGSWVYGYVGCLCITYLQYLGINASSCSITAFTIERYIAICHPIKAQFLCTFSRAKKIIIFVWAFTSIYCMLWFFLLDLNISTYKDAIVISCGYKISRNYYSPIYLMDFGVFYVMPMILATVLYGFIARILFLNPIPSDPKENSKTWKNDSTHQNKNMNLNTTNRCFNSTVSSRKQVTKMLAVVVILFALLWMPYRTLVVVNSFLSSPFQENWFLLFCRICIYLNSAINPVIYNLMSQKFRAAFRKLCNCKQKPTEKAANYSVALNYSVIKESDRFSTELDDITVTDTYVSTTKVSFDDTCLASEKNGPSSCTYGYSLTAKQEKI
rat Vasopressin 1 Receptor (V1), Avpr1a (gene 25107), sequence (P30560 whole entry, looked up): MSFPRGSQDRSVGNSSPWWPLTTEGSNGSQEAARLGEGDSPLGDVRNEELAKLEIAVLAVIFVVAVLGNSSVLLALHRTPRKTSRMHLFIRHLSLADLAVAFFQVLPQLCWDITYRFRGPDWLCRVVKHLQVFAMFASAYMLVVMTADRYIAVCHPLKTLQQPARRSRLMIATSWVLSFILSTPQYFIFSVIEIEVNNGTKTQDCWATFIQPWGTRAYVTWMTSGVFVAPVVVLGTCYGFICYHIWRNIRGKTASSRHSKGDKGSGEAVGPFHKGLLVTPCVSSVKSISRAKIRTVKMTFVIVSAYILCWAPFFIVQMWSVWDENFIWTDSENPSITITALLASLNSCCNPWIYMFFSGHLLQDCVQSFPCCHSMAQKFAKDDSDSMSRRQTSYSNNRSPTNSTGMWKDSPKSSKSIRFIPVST
rat Neurokinin-3 Receptor (NK3), Tacr3 (gene 24808), sequence (P16177 whole entry, looked up): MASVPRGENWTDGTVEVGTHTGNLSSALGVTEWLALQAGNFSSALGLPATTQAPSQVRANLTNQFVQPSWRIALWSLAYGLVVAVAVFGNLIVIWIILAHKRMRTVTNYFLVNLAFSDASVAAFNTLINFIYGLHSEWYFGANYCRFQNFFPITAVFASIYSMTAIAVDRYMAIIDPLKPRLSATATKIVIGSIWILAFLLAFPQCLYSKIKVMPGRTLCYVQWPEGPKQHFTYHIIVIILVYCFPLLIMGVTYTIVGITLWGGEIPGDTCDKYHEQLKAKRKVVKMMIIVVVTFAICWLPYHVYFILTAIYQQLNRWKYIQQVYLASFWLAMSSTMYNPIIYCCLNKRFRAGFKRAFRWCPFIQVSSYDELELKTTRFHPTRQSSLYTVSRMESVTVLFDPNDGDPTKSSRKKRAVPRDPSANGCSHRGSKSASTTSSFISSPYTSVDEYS
rat Glutamate, AMPA Site (AMPA), Gria1 (gene 50592), sequence (P19490 whole entry, looked up): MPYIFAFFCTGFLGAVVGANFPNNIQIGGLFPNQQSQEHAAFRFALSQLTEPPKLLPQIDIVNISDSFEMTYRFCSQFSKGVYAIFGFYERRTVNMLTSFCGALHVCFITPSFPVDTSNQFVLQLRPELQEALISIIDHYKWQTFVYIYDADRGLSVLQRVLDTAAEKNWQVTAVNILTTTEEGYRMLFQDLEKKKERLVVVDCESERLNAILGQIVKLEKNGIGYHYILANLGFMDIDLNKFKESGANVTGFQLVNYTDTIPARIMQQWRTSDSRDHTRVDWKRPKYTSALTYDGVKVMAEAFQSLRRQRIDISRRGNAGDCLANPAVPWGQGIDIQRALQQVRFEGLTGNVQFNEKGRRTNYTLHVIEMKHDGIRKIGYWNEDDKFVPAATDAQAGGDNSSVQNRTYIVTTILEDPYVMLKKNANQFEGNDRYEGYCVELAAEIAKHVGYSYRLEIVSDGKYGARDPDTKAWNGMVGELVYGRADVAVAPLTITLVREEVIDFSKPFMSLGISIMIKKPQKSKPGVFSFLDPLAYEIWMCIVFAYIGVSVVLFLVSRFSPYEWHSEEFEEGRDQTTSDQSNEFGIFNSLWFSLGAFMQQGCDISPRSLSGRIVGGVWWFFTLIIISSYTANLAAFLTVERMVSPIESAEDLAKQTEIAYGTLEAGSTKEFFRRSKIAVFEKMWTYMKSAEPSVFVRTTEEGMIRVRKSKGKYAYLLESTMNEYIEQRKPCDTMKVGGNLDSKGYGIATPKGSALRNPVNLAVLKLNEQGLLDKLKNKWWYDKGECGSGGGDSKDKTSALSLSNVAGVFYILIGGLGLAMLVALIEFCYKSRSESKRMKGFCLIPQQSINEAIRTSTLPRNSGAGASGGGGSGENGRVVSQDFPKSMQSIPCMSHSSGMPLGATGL

On to `CC(C)(C)c1csc(-c2cc3cc(OCc4ccccc4CC(=O)O)ccc3o2)n1`, for which the outcome in [1] and in experiment [2] was inactive.
Turning to `CN(C[C@@H](CC[N+]12CCC(C3CCCCC3)(CC1)CC2)c1ccc(Cl)c(Cl)c1)C(=O)c1cc(C(F)(F)F)cc(C(F)(F)F)c1`, the AC50 in experiment [1] is 0.403 µM (active); in [3], 5.47 µM (active); in experiment [4] it was 12.5 µM (active); in [5], 35.5 µM (active); in experiment [7] it was 38.2 µM (active). Moreover, the call in [6] was inactive.
In the case of `CCN(CC)C(=O)c1cc(S(=O)(=O)Cc2ccccc2)c(N2CCC(c3ccccc3)CC2)cc1N(CC)CCN(C)C`, the AC50 is 7.81 µM (active) with Adra2b (gene 24174), 23.4 µM (active) in experiment [1] and 0.419 µM (active) in [8]. Also, the compound was classed as inactive in experiment [4] and in experiment [5].
With `NCc1cccc(C2CCN(C(=O)c3ccc(C#Cc4ccccc4F)o3)CC2)c1`, the concentration at half-maximal activity (AC50) in the experiment with Adra2b (gene 24174) is 13.3 µM (active); in experiment [4], 11.2 µM (active); in experiment [9], 15 µM (active); in [5] it was 12.1 µM (active); in experiment [11], 21.1 µM (active); in experiment [8], 2.68 µM (active). Moreover, in experiment [10], the compound was classed as inactive.
As to `O=C1CCC(C2CCCCC2)CC1`, the compound was classed as inactive (with Adra2b (gene 24174); in experiment [2]; in experiment [12]).
Consider `CC[C@H](NC(=O)c1cc(F)ccc1NS(=O)(=O)c1cccc2cccnc12)c1ccccc1`, for which the compound was called inactive in [1] and in experiment [8].
As to `CN(C)c1ccc(C(=C2C=CC(=[N+](C)C)C=C2)c2ccc(N(C)C)cc2)cc1`, the half-maximal activity concentration (AC50) with Adra2b (gene 24174) was 9.73 µM (active); in experiment [1] it was 15.6 µM (active); in [3], 11.5 µM (active); in experiment [4] it was 9.72 µM (active); in [2], 16.4 µM (active); in experiment [5] it was 2.21 µM (active). The AC50 in experiment [11] is 4.99 µM (active); in experiment [8] it was 0.263 µM (active); in experiment [13] it was 16.7 µM (active). Moreover, the outcome in experiment [9] and in experiment [6] was inactive.
For `CCOC(=O)O[C@H](C)OC(=O)c1ccc2c(c1)cc(C(=O)NC1CCN(C(C)C)CC1)n2Cc1cc(-c2ccc(Cl)s2)on1`, the AC50 in experiment [14] is 17 µM (active); with Adra2b (gene 24174) it was 15.4 µM (active); in experiment [1], 32.1 µM (active); in [9] it was 14.9 µM (active); in [11] it was 9.36 µM (active); in experiment [8], 9.62 µM (active). Further, the compound was classed as inactive in experiment [13].
Turning to `CCCCCCCCCCCC[N+](C)(C)C`, the AC50 with Adra2b (gene 24174) was 37.3 µM (active); in experiment [1] it was 44.9 µM (active); in experiment [8] it was 13 µM (active).
Take `Cc1occc1C(=O)Nc1ccc(C(=O)N2CCC(F)(F)/C(=C\C(=O)N3CCC(N4CCCCC4)CC3)c3ccccc32)cc1`: the AC50 is 1.25 µM (active) in the experiment with Adra2b (gene 24174); 11.7 µM (active) in experiment [1]; 5.68 µM (active) in [4]; 4.14 µM (active) in experiment [2]; 5.85 µM (active) in [5]; 4.89 µM (active) in [8]. The result in experiment [15], in [10] and in experiment [12] was inactive.
